The results in this text go back to PubChem BioAssay (NCI).

The panel holds about 83,000 compounds, 20% with a hit somewhere; the sample as a whole holds those more often.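 Activity criterion: percent growth below 10, measured after cells in 96-well plates were exposed to a single compound concentration for 48 hours.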 Values without a mark were called inactive. Calls of active or inactive are those of the source.

Test systems include T-47D breast; MDA-MB-435 melanoma; SW-620 colon; MCF7 breast; HCC-2998 colon; KM12 colon; HCT-116 colon.
Holding throughout (experiment): NCI-60 one-dose screen, 48 h (100 = growth as untreated, 0 = no growth, -100 = all killed)
Common to all, as to details: 10 µM

As for `CN(C)CCCOc1cccc(NC2=C(Cl)C(=O)C(Nc3cccc(OCCCN(C)C)c3)=C(Cl)C2=O)c1`, the growth was -44% (active) with T-47D breast; -65.5% (active) in the assay with MDA-MB-435 melanoma; -61.2% (active) in the assay on SW-620 colon; -38.3% (active) with MCF7 breast; 14% with HCC-2998 colon; 13.9% in the assay with KM12 colon.

Regarding `Nc1nc(-c2ccc(Cl)cc2)cc(-c2cc3ccccc3oc2=O)n1`, the growth with MDA-MB-435 melanoma is 104%; with SW-620 colon it was 97.2%; with MCF7 breast it was 79.8%; in the assay on HCT-116 colon, 87.7%; with HCC-2998 colon it was 126%; in the assay on KM12 colon, 103%.

As for `O=[N+]([O-])c1cc(Cl)cc(Cl)c1O`, the growth was 93% with T-47D breast; 98.5% with MDA-MB-435 melanoma; 103% in the assay with SW-620 colon; 104% in the assay on MCF7 breast; 93.5% in the assay with HCT-116 colon; 98.9% in the assay on KM12 colon.

For `CN(C)CCOc1ccccc1NC1=C(Cl)C(=O)C(Nc2ccccc2OCCN(C)C)=C(Cl)C1=O`, the growth with T-47D breast was -37.6% (active); in the assay on MDA-MB-435 melanoma it was 86.4%; with SW-620 colon, -50% (active); with MCF7 breast, -53.9% (active); in the assay with HCT-116 colon it was -75.3% (active); in the assay on HCC-2998 colon it was 101%. Moreover, the growth in the assay with KM12 colon was 93.6%.
